# Experimental data taken from article PMC12215968.
# Legend:
# [1] = target: Heat shock-related 70 kDa protein 2 (UniProt P54652); assay: cross-linking mass spectrometry
# [2] = target: Heat shock protein 105 kDa (UniProt Q92598); assay: cross-link between two proteins; cross-linking mass spectrometry
# Histone H2B type 1-L = Histone H2B type 1-L (UniProt Q99880); assay: cross-linking mass spectrometry
# Nucleobindin-1 = Nucleobindin-1 (UniProt Q02818); assay: cross-linking mass spectrometry
# 14-3-3 protein epsilon = 14-3-3 protein epsilon (UniProt P62258); assay: cross-link between two proteins; cross-linking mass spectrometry
# [3] = target: 26S proteasome non-ATPase regulatory subunit 1 (UniProt Q99460); assay: as above
# [4] = target: 26S proteasome regulatory subunit 10B (UniProt P62333); assay: as above
# [5] = target: 26S proteasome regulatory subunit 7 (UniProt P35998); assay: as above
# [6] = target: ATP synthase F(1) complex subunit alpha, mitochondrial (UniProt Q03265); assay: as above
# [7] = target: ATP synthase F(1) complex subunit gamma, mitochondrial (UniProt Q91VR2); assay: as above
# [8] = target: Creatine kinase U-type, mitochondrial (UniProt P12532); assay: as above
# [9] = target: Elongation factor 1-alpha 2 (UniProt Q05639); assay: as above
# [10] = target: Heterogeneous nuclear ribonucleoprotein A1-like 2 (UniProt Q32P51); assay: as above
# [11] = target: NADH dehydrogenase [ubiquinone] 1 beta subcomplex subunit 5, mitochondrial (UniProt Q9CQH3); assay: as above
# Septin-10 = Septin-10 (UniProt Q9P0V9); assay: as above
# Tubulin beta-2B chain = Tubulin beta-2B chain (UniProt Q9BVA1); assay: as above
substance,measurement,setting,value
"Heat shock 70 kDa protein 4, P34932",listed as a hit,[1],yes
same,listed as a hit,[2],yes
"Non-histone chromosomal protein HMG-14, P05114",listed as a hit,Histone H2B type 1-L,yes
"Nucleobindin-2, P80303",listed as a hit,Nucleobindin-1,yes
"14-3-3 protein sigma, P31947",listed as a hit,14-3-3 protein epsilon,yes
"Proteasome subunit alpha type-4, P25789",listed as a hit,[3],yes
"26S proteasome non-ATPase regulatory subunit 7, P51665",listed as a hit,[4],yes
"Proteasome subunit alpha type-6, P60900",listed as a hit,[4],yes
"Proteasome subunit alpha type-7, O14818",listed as a hit,[5],yes
"ATP synthase F(1) complex subunit epsilon, mitochondrial, P56382",listed as a hit,[6],yes
"ATP synthase F(1) complex subunit alpha, mitochondrial, Q03265",listed as a hit,[7],yes
"Creatine kinase B-type, P12277",listed as a hit,[8],yes
"Elongation factor 1-beta, P24534",listed as a hit,[9],yes
"Heterogeneous nuclear ribonucleoprotein A0, Q13151",listed as a hit,[10],yes
"NADH dehydrogenase [ubiquinone] 1 subunit C2, Q9CQ54",listed as a hit,[11],yes
"Septin-7, Q16181",listed as a hit,Septin-10,yes
"Tubulin-specific chaperone A, O75347",listed as a hit,Tubulin beta-2B chain,yes
